# Assay outcomes as filed in PubChem.
# Shown is part of a subset that was picked to be rich in hits.
# Dicer inh – human Dicer pre-microRNA cleavage inhibition; hit rate 6% among 47,000; AID 1347074; Q9UPY3; cat-ELCCA pre-miR-21 Dicer processing, chemiluminescence; active compounds read high; z-score at 25 µM; in the data active = z-score above about 3, passing the limit was not always enough;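 also: plate controls were vehicle for no effect and no enzyme for full effect; higher signal means more uncleaved substrate so more Dicer inhibition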
# Target sequence (Q9UPY3 whole entry, looked up): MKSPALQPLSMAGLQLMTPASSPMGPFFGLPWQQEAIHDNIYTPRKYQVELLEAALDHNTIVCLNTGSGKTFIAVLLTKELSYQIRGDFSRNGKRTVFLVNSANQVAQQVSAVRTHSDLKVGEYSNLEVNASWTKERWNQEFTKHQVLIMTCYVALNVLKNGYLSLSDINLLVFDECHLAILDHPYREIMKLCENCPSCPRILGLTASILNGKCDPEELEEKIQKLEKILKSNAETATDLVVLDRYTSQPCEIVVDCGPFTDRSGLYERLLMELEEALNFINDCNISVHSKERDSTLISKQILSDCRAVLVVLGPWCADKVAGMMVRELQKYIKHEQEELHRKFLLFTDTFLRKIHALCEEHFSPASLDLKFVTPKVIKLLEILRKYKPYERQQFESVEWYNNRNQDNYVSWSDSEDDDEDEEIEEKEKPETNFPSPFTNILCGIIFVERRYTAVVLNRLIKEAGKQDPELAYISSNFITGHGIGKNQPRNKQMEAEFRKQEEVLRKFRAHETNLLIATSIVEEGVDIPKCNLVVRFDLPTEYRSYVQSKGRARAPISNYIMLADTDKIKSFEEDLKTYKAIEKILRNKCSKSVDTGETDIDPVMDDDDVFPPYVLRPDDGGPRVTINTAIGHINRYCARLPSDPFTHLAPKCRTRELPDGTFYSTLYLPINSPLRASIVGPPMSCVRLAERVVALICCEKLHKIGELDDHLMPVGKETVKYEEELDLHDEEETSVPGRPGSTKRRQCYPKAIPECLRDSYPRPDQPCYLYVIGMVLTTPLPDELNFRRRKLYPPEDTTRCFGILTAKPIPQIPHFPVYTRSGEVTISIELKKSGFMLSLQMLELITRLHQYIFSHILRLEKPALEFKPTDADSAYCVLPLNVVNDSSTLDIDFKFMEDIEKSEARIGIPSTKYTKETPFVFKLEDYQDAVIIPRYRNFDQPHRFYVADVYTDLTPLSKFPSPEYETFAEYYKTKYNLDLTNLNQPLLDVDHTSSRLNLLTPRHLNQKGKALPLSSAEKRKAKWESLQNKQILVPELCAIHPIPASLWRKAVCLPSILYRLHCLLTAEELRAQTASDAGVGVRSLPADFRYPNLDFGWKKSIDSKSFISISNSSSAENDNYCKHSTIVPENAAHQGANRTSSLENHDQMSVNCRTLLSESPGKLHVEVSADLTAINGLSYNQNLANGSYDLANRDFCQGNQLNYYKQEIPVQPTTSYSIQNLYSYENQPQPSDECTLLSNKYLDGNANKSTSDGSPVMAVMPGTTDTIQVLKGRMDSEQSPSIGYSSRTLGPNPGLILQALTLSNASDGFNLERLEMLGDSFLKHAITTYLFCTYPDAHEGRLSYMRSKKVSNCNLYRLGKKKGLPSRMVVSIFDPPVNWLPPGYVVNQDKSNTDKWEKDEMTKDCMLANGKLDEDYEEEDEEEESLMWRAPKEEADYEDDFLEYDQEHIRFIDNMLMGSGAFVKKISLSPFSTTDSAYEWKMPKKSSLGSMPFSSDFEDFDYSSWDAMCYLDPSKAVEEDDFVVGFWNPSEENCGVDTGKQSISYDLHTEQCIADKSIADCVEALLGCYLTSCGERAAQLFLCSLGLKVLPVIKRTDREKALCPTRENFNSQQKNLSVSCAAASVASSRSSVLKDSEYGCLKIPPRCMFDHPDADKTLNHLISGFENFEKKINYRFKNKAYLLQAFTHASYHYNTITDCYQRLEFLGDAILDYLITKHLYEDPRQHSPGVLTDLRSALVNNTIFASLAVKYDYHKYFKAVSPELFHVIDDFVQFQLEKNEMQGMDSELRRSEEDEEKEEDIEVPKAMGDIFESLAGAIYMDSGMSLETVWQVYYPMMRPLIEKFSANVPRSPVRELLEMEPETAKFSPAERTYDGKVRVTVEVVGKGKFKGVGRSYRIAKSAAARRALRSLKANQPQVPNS
# Numbers without * were called inactive.
SMILES,Dicer inh
CC(C)(C)S(=O)(=O)/C(C#N)=C/c1ccc(F)cc1F,0.31
CC(=O)Oc1cn(C(C)=O)c2ccc(Br)cc12,1.81
COc1ccc(-c2c(C)oc3cc(OC(C)C(=O)O)ccc3c2=O)cc1OC (stereo not drawn),1.33
CCSc1nnc2c(n1)OC(c1ccc(O)c(OC)c1)Nc1ccccc1-2 (stereo not drawn),1.27
CSc1ccc(CN2CCN(CC3CC=CCC3)CC2)cc1 (stereo not drawn),1.22
C[C@H](CCC(=O)O)C1CC[C@H]2C3C(=O)CC4CC(=O)CCC4(C)[C@H]3CC(=O)C12C (stereo partly drawn),-0.02
O=C1C(c2ccccc2)=C(N=CNO)c2ccccc21,-0.53
CC12CN3CC(C)(CN(C1)C3c1ccc(Cl)cc1)C2 (stereo not drawn),5.13*
CCSc1nnc(NC(=O)C2Cc3ccc(C)cc3C(=O)O2)s1 (stereo not drawn),-1.82
CCOC(=O)C(C#N)c1c([N+](=O)[O-])c(=O)n(C)c2ccccc12 (stereo not drawn),0.76
CN(C)c1ccc(C=C(c2ccc(N)cc2)c2ccc(N)cc2)cc1,6.36*
CCCc1c(C)c(C#N)c2nc3ccccc3n2c1NCCCn1ccnc1,-1.89
O=[N+]([O-])C1=Cc2cc(Cl)ccc2OC1c1c(Cl)cccc1Cl (stereo not drawn),2.31
CCOC(=O)c1c(C)n(C)c2cc(CN(C)C)c(O)c(S(=O)(=O)c3ccccc3)c12,3.8*
COc1ccccc1-c1cc(C(=O)O)c2ccccc2n1,-0.51
O=C(c1cnn2c(C(F)F)cc(-c3ccccc3)nc12)N1CCc2ccccc2C1,-0.17
COc1ccc(/C(O)=C2\C(=O)C(=O)N(Cc3cccnc3)C2c2ccc(N(C)C)cc2)cc1 (stereo not drawn),0.99
C/C(=N\N=C1/NC(=O)C(CC(=O)O)S1)c1csc2ccccc12 (stereo not drawn),1.48
Cc1cc(N=Cc2ccccc2O)no1,4.47*
O=C(c1ccc(Cl)c(Cl)c1)N1CCN(c2cccc3scc(-c4ccccc4)c23)CC1,0.87
O=C(CCc1ccc(O)cc1)NNC(=S)Nc1cccc(C(F)(F)F)c1,-0.64
CNC(=O)c1cnn(-c2c(Cl)cc(Cl)cc2Cl)c1COC,-0.25
COc1cc(C2NC(=O)c3c(sc4c3CCCC4)N2)cc(Br)c1OC (stereo not drawn),4.14*
Cc1ccc(C2C=C(c3ccccc3)Nc3nc(NS(=O)(=O)c4ccc(C)cc4)nn32)cc1 (stereo not drawn),3.96*
CN1CCN(c2ncnc3sc4c(c23)CCCC4)CC1,3.1*
SMILES,Dicer inh
Nc1cccc(-c2nc3ccc(N)cc3[nH]2)c1,-1.63
O=C(NCc1ccco1)C1CC(c2cccc(Br)c2)=NO1 (stereo not drawn),-0.57
CN(CCc1ccccn1)Cc1ccccn1,-1.03
Cc1oc2ccc(OCC(=O)OC(C)(C)C)cc2c1C(=O)OC(C)C,-0.82
Cc1cc2nc(-c3ccc(N)cc3)oc2cc1C,0.76
COC(=O)c1sccc1Oc1ccc(Cl)cc1NC(=O)C(Cl)Cl,0.42
COC(=O)c1cc(C)nc(Sc2ccccc2NC(=O)c2ccccc2)n1,-2.06
O=c1oc(-c2cccs2)nc2scc(-c3ccccc3)c12,0.79
CC(C)(C)NC(=S)NNC(=O)c1ccc(-c2ccc(Cl)cc2)s1,-0.16
COC(=O)c1ccc(-n2ncnc2-c2ccc(Br)cc2)cc1,0.84
COc1ccccc1/C=C/c1nc2ccccc2n1C,-0.47
CCCCCCSc1nnc2[nH]c(=O)cc(N)n12,3.82*
Cc1cc(C)c2c(=O)c(/C=C3/SC(=S)N(c4cccc(Cl)c4)C3=O)coc2c1,-1.77
O=C1CC(c2ccccc2)CC(=O)N1c1ccc(Oc2ccc(Cl)cc2)cc1,-0.44
Cc1ccc(-c2nnc3c4ccccc4c(C)nn23)cc1S(=O)(=O)N1CCCC1,3.21*
Cc1cccc(-n2ncc3ccccc3c2=O)c1,4.25*
COCCNC(=O)c1nn2c(C(F)(F)F)cc(-c3ccc(Br)cc3)nc2c1Cl,0.46
c1cnc(Nc2nc(-c3cccnc3)cs2)nc1,-0.16
COc1ccc(CN2CCC(N3CCCCC3)CC2)cc1OC,0.7
CCCS(=O)(=O)c1csc(C(=O)OC)c1N/N=C\c1c(F)cccc1Cl,0.18
CN(C)c1ccc(/C=N/O)c(F)c1C#N,0.98
O=C(NCC1CCCO1)C1CC(c2cccc(Br)c2)=NO1 (stereo not drawn),-0.95
CC(C)OCC(O)Cn1c(NCc2ccco2)nc2c1c(=O)[nH]c(=O)n2C (stereo not drawn),3.94*
O=c1/c(=C\c2ccccc2)sc2nc(-c3ccc(Cl)cc3)nn12,-0.43
